Most compounds without a hit are left out; they make up all but 19% or so of the library.
DT40 TDP1 CPT: growth inhibition of DT40 Tdp1-/-;hTDP1 cells with camptothecin (screen for TDP1 inhibitors). chicken DT40 Tdp1-/-;hTDP1 cells + 20 nM CPT, ATP luminescence, 48 h. Potency, µM (titrated, usually from 46.2 µM), hits mostly inhibitors. 420,000 tested, 12% active; further: nearly all actives have a fitted effect of over 55% in size
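Chicken DT40 Tdp1-/- cells stably complemented with human TDP1 were seeded at 400 cells/well in medium containing 20 nM camptothecin, exposed to pin-transferred compounds, and grown at 37 °C for at least 48 hr. Viability was read as ATP luminescence.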
IL1B secr inh: blocks inflammasome-driven IL-1 beta release; THP-1 LPS/ATP IL-1B secretion, AlphaLISA, 16 h; active compounds read low; activity change, % at 57.5 µM; 360,000 tested, 4.7% active; AID 743279; in the data active means activity change below about -50%; inconclusive means mostly about -30% to -49%
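Secreted IL-1B measured by AlphaLISA bead assay after 16 h compound exposure of THP-1 cells; compounds (final up to 57.5 uM) added 1 h before LPS (250 ng/mL) and ATP (1.25 mM) stimulation; lower signal means less secretion.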
DT40 TDP1 no CPT: qHTS for Inhibitors of human tyrosyl-DNA phosphodiesterase 1 (TDP1): qHTS in cells in absence of CPT | DT40 Tdp1-/- hTDP1 cells, no CPT, ATP luminescence, 48 h | Potency, µM (series often up to 46.2 µM), usual class: inhibitors | 420,000 tested, 15% active; further: nearly all actives have a fitted effect of over 55% in size
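Stably hTDP1-transfected Tdp1-null chicken DT40 cells were treated with library compounds minus camptothecin and grown for at least 48 hr at 37 °C, after which cellular ATP was quantified by luminescence.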
HT1080 IDH1KD tx: toxicity to HT-1080 IDH1 knockdown cells (counter line); HT-1080 IDH1 knockdown viability, ATP luminescence, 48 h; Potency, µM (highest dose often 46.1 µM), most hits filed as cytotoxic; 360,000 tested, 2% active
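Luminescent ATP read-out (CellTiter-Glo, 10 min at room temperature) after 48 h compound exposure at 37 °C gave viability of IDH1-knockdown HT-1080 cells. Activity was normalised to DMSO and cell-free wells, then fitted as concentration-response curves.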
HT1080NT lethal: kills 2HG-producing HT-1080-NT fibrosarcoma cells; Potency, µM (titrated, usually from 46.1 µM), actives largely listed as cytotoxic; 360,000 tested, 1.6% active; HT-1080-NT fibrosarcoma viability, CellTiter-Glo ATP luminescence, 48 h;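 further: NT is the 2HG producing partner of a matched IDH1 knockdown line; nearly all actives have a fitted effect of over 55% in size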
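Read-out is CellTiter-Glo luminescence after 10 minutes at room temperature, following 48 hours' compound treatment of HT-1080-NT cells (750 cells/well, RPMI, 5% FBS, 37 degrees C).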
Numbers stand for hits; . = inactive; ? = inconclusive; / = no result given; [ ] = remark or other dose. Unless noted, the call rests on the fitted dose curve; in most records, active means well fitted curve in the direction sought with a large enough effect; inconclusive means small, poorly fitted or top-dose-only effect, or another doubt; inactive means no such curve, though single readings can be large; an effect the other way counts as inactive or inconclusive.

SMILES	DT40 TDP1 CPT	IL1B secr inh	DT40 TDP1 no CPT	HT1080 IDH1KD tx	HT1080NT lethal
Cc1cc(C)nc(Nc2nc(C(N)Cc3ccccc3)cs2)n1 (stereo unspecified)	5.8µM	.	5.17µM	7.31µM	5.8µM
FC(F)Sc1ccc(NC2=NCCCCC2)cc1	.	.	.	.	.
N=C1C(c2ccccc2)=C(O)CN1c1cccc2ccccc12	?	.	?	.	.
COc1ccccc1CNC(=O)c1cc(S(=O)(=O)N2CCCC2)cn1C	.	.	.	.	.
O=C(COC(=O)Cn1cnc2ccccc21)Nc1cc2c(cc1Cl)C(=O)c1ccccc1C2=O	21µM	.	16µM	.	.
COC(=O)CSc1nnc2n(C3CCCCC3)c(=O)c3c4c(sc3n12)CCCC4	29.1µM	?	?	.	.
COc1ccc(C(NC(=O)C2CCN(CCOc3ccc(Cl)cc3Cl)CC2)c2ccccc2C)cn1 (stereo unspecified)	?	.	?	.	.
CCn1c(SCC(=O)N2CCC(C)CC2)nnc1-c1ccco1	.	.	.	.	.
CC(Oc1ccc(F)cc1)C(=O)NCC1(N(C)C)CCCCC1 (stereo unspecified)	.	/	.	/	/
O=C(NC1CCCCC1)C(c1cccc2ccccc12)n1c(=O)c(-c2ccco2)nc2ccccc21 (stereo unspecified)	16.4µM	.	23.1µM	.	.
CN(C)NC(=S)Nc1cccc(C(F)(F)F)c1	.	/	.	.	.
Cc1ccn2c(Nc3ccc4c(c3)OCCO4)c(-c3ccc(C)o3)nc2c1	21µM	/	?	/	/
CCOc1ccccc1N1CCN(C(=O)Nc2cccc(Cl)c2)CC1	.	.	?	.	.
COc1ccc(NC(=O)Cn2c(=O)ccc3cc(S(=O)(=O)N4CCCC4)ccc32)cc1Cl	16µM	/	13µM	/	/
O=c1/c(=C/c2ccc(O)c([N+](=O)[O-])c2)sc2nc3ccccc3n12	.	.	.	.	.
CN(C)C(=O)c1ccc(-c2cc3onc(-c4ccccc4)c3c(=O)n2C)cc1	?	.	16.4µM	.	.
CCOC(=O)c1nn(-c2ccc(OCC)cc2)c2nc(-c3ccco3)c(C#N)c(=O)n12	?	.	23µM	.	.
Cc1ccc2nc(COc3ccccc3NC(=O)c3ccc(F)cc3)cc(=O)n2c1	.	/	.	/	/
Cn1c(-c2ccccc2)cc2ccccc21	.	.	.	.	.
COc1ccc(-n2c(O)c(/C=N/NS(=O)(=O)c3ccc(C)cc3)c3ccccc3c2=O)cc1OC	18µM	.	16µM	.	.
COc1ccc(C(=O)c2[nH]c(N)c(C(=O)NCCc3c[nH]c4ccccc34)c2-c2ccc(Br)cc2)cc1	?	.	20.6µM	?	?
CC(C)C(=O)Nc1ccc(N2CCCC2)c(Cl)c1	.	.	.	.	.
c1ccc2c(c1)oc1c(Nc3ccc(CN4CCOCC4)cc3)ncnc12	?	?	15µM	?	?
O=S1(=O)CCOC[C@H](c2ccccc2)N1Cc1ccc(F)cc1	?	/	11.2µM	/	/
C1=CC2c3ccccc3NC(c3ccncc3)C2C1 (stereo unspecified)	?	-107.0	?	.	.
SMILES	DT40 TDP1 CPT	IL1B secr inh	DT40 TDP1 no CPT	HT1080 IDH1KD tx	HT1080NT lethal
CSc1ccc(S(=O)(=O)Nc2ccc3c(c2)OCCO3)cc1	?	.	?	.	.
COc1ccccc1N=Nc1ccc(O)c2ncccc12	2.9µM	.	2.9µM	?	?
Cc1nc2ccccc2n1CSc1ccccc1	.	.	?	.	.
COc1cccc(C(=O)Nc2cccc(-c3ccc(N4CCOCC4)nn3)c2)c1OC	?	.	23µM	?	.
NS(=O)(=O)c1ccc(CCNC(=O)COC(=O)Cc2c(F)cccc2Cl)cc1	.	.	.	.	.
Cc1ccc(S(=O)(=O)c2nnn3c2nc(N(C)Cc2ccccc2)c2cc(Cl)ccc23)cc1C	13µM	/	12µM	/	/
CC(=O)CSc1nnc2[nH]c(=O)cc(N)n12	.	/	.	/	/
COc1cc(CN2CCC3(CCC(CNC(=O)c4ccco4)O3)CC2)cc(OC)c1 (stereo unspecified)	.	/	.	/	/
Cc1nc(Cc2nnc(SCC(=O)N3CC(=O)Nc4ccccc43)o2)cs1	.	.	.	.	.
CC1(C(=O)NC(=S)NNC(=O)c2ccncc2)CCCCC1	13µM	.	16.4µM	?	.
Cc1cccc(OCc2ccc(-c3nc(C#N)c(N4CCC(C(N)=O)CC4)o3)o2)c1	16µM	/	?	/	/
O=C(Cn1c(C(F)(F)F)nc2ccccc21)N=Nc1c(O)[nH]c2ccc(Br)cc12	?	.	18µM	.	.
CC(=O)Oc1c(I)cc(I)cc1C(=O)Nc1ccc(Cl)cc1	?	-87	21µM	21µM	21µM
O=C(NCc1ccccc1)c1ccc2c(c1)sc1nc(-c3ccc(F)cc3)cn12	.	/	.	/	/
Clc1ccc(N2CCN(/N=C/c3ccncc3)CC2)cc1	23µM	?	?	.	.
N#Cc1ccc(CN2CC3(CCN(C(=O)c4csnn4)CC3)C2)cc1	.	/	.	/	/
CC(=O)Nc1ccc(S(=O)(=O)NCCC(=O)NCc2ccco2)cc1	.	.	.	.	.
O=C(Nc1ccc(Cl)cc1)C1CCN(c2nc3ccccc3nc2C(F)(F)F)CC1	?	/	.	/	/
CN1/C(=C\C(=O)C(F)F)C(C)(C)c2ccccc21	.	.	.	.	.
Cn1c(=O)c2c(nc(NCc3ccc4c(c3)OCO4)n2Cc2ccc(F)cc2)n(C)c1=O	9.2µM	.	6.5µM	?	?
CCCn1nnc(NC(=S)NC(=O)c2cccs2)n1	21µM	.	18µM	.	.
Cc1ccc(C)c(N2CCN(C(=O)CCS(=O)(=O)c3ccc4c(c3)NC(=O)C(C)S4)CC2)c1 (stereo unspecified)	23µM	.	15µM	.	.
CCCN1CCN(c2nnc(-n3cccc3C(=O)Nc3ccccc3C(F)(F)F)s2)CC1	20.6µM	/	20.6µM	/	/
Cc1c(C(=O)O)cnc2c([N+](=O)[O-])cnn12	10µM	.	18µM	.	.
CN(C)CCCNc1cc(N2CCN(C3CCCCC3)CC2)c2noc3c2c1C(=O)c1ccccc1-3	23µM	/	21µM	/	/
CC(=O)N1c2ccc(S(=O)(=O)NCCc3ccccc3)cc2CC1C (stereo unspecified)	?	.	12µM	?	?
